Test results taken from PubChem BioAssay (Tox21).
Several values for one entry are separate records, joined by “and”; a condition that tells them apart may be missing. Equal entries are not always repeated. Some compounds were tested as several samples or in several runs, with calls that do not always agree. Activity calls are given as the source filed them. Unless noted, calls follow the shape of the dose curve; as a rule, active = well fitted curve in the direction sought with a large enough effect in the repeat runs; inconclusive = weak or mixed curves; inactive = no such curve, though single readings can be large; an effect the other way counts as inactive or inconclusive.

Columns and labels:
[1] = qHTS assay to identify small molecule antagonists of the thyroid receptor (TR) signaling pathway - cell viability counter screen (AID 743064); also: nearly all actives have a fitted effect of over 50% in size; also: potency is read from the fitted curve at half-maximal effect
How it was run: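 Compounds were tested on GH3.TRE-Luc cells in the presence of T3 at 1 nM final. Following 23.5 h at 37 °C, cell viability was quantified by CellTiter-Fluor.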

[2] = qHTS assay to identify small molecule antagonists of the thyroid receptor (TR) signaling pathway (AID 743065); also: nearly all actives have a fitted effect of over 55% in size; also: potency is read from the fitted curve at half-maximal effect
How it was run: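 Antagonism measured as loss of luciferase signal in GH3 cells stably carrying a TRE-luciferase reporter, co-treated with compound and T3 (1 nM final) for 23.5 h at 37 C. Viability was read in the same well by CellTiter-Fluor.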

[3] = system: thyroid hormone receptor (rat, GH3 cells); test: qHTS assay to identify small molecule agonists of the thyroid receptor (TR) signaling pathway (AID 743066; calls by dose curve)
[4] = biological target: Estrogen receptor (Homo sapiens) (UniProt P03372); test: qHTS assay to identify small molecule antagonists of the estrogen receptor alpha (ER-alpha) signaling pathway (AID 743069; active = well fitted curve in the direction sought with a large enough effect in the signal ratio in the repeat runs, not every such curve was filed as active; inconclusive = weak or mixed curves, or effect the other way; inactive = no such curve, though single readings can be large or run the other way; the % refers to the signal ratio)
Chain of Estrogen receptor (Homo sapiens) (P03372 whole entry, looked up): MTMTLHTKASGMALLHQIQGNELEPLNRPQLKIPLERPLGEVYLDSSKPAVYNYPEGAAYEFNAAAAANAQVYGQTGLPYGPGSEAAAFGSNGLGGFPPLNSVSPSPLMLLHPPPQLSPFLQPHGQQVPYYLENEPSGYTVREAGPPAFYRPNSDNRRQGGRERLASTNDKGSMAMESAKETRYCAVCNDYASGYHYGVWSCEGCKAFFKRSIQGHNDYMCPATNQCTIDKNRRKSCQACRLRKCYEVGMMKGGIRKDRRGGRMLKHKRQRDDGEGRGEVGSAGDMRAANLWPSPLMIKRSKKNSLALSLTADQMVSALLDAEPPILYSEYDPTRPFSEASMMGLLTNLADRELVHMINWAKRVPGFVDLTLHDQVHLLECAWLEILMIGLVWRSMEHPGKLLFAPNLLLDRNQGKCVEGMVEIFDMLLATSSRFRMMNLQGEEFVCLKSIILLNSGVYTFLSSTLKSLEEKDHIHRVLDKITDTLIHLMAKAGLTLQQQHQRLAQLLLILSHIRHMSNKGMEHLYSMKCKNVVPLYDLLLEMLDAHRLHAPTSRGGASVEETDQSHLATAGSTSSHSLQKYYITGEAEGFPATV
How it was run: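 Compound effects are measured against 17beta-estradiol stimulation in HEK293 cells with a UAS-controlled beta-lactamase reporter for ER-alpha. Exposure lasts 18 hr at 37C; LiveBLAzer B/G FRET substrate follows for 2 hr at room temperature.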

[5] = qHTS assay to identify small molecule antagonists of the estrogen receptor alpha (ER-alpha) signaling pathway - cell viability counter screen (AID 743074; calls by dose curve;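 also: HEK293 cells carrying ER-alpha-UAS-bla reporter stimulated with 17beta-estradiol; nearly all actives have a fitted effect of over 45% in size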; also: potency is read from the fitted curve at half-maximal effect)
[6] = biological target: Estrogen receptor (Homo sapiens) (UniProt P03372); test: qHTS assay to identify small molecule agonists of the estrogen receptor alpha (ER-alpha) signaling pathway (AID 743075; calls by dose curve; also: potency is read from the fitted curve at half-maximal effect)
[7] = biological target: Estrogen receptor (Homo sapiens) (UniProt P03372); test: qHTS assay to identify small molecule agonists of the estrogen receptor alpha (ER-alpha) signaling pathway using the BG1 cell line (AID 743079); also: nearly all actives have a fitted effect of over 20% in size; also: potency is read from the fitted curve at half-maximal effect
[8] = qHTS assay to identify small molecule antagonists of the estrogen receptor alpha (ER-alpha) signaling pathway using the BG1 cell line - cell viability counter screen (AID 743081);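 also: compound given together with 17beta-estradiol as the ER stimulus; nearly all actives have a fitted effect of over 45% in size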; also: potency is read from the fitted curve at half-maximal effect
[9] = biological target: Aromatase (Homo sapiens) (UniProt P11511); test: qHTS assay to identify aromatase inhibitors (AID 743083); also: nearly all actives have a fitted effect of over 55% in size; also: potency is read from the fitted curve at half-maximal effect
Chain of Aromatase (Homo sapiens) (P11511 whole entry, looked up): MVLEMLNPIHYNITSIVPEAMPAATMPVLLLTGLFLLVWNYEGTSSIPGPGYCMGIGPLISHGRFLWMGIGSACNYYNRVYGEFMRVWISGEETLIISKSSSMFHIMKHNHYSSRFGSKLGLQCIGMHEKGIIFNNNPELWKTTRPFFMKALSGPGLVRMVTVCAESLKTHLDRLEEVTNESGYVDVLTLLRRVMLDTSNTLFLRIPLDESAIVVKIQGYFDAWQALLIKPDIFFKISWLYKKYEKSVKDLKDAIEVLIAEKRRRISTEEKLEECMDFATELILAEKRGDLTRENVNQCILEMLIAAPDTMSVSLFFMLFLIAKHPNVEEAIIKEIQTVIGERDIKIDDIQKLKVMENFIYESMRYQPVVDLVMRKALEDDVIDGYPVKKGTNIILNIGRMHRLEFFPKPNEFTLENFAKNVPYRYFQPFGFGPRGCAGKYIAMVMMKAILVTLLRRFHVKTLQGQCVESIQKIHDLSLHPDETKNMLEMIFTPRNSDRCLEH

[10] = qHTS assay to identify aromatase inhibitors - cell viability counter screen (AID 743084);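 also: cells stimulated with testosterone during compound exposure; nearly all actives have a fitted effect of over 55% in size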; also: potency is read from the fitted curve at half-maximal effect
[11] = qHTS assay to identify small molecule that activate the aryl hydrocarbon receptor (AhR) signaling pathway - cell viability counter screen (AID 743086);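 also: HepG2 liver cells carrying the AhR DRE luciferase reporter; series mostly up to about 70 µM; nearly all actives have a fitted effect of over 45% in size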
How it was run: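 Cytotoxicity counter screen: CellTiter-Fluor signal (30 min, 37 C) in 4000 HepG2 cells/well carrying the DRE-luciferase reporter, following 24 h compound exposure at 37 C.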

[12] = biological target: Peroxisome proliferator-activated receptor gamma (Homo sapiens) (UniProt P37231); test: qHTS assay to identify small molecule agonists of the peroxisome proliferator-activated receptor gamma (PPARg) signaling pathway (AID 743094; active = well fitted activation curve with a large enough effect in the signal ratio in the repeat runs, not every such curve was filed as active; inconclusive = weak or mixed curves, or effect the other way; inactive = no such curve, though single readings can be large or run the other way; the % refers to the signal ratio; also: potency is read from the fitted curve at half-maximal effect)
Chain of Peroxisome proliferator-activated receptor gamma (Homo sapiens) (P37231 whole entry, looked up): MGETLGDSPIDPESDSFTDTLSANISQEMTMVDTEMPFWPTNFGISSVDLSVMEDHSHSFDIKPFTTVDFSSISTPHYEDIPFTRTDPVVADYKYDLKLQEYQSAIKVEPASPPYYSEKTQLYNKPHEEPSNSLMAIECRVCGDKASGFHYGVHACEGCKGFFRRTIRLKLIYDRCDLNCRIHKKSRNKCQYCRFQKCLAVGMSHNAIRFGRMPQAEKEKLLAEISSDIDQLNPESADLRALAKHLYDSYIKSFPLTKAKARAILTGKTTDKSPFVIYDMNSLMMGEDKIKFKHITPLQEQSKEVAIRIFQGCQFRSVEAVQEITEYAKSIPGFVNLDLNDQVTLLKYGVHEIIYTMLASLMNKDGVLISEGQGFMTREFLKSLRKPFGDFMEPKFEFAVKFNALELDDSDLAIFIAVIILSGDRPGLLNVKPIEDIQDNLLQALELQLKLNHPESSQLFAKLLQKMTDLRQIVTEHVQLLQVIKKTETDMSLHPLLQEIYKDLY
How it was run: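 Quantitative HTS agonist mode: stable HEK293H line with UAS-beta-lactamase reporter under PPARg control, 17 h compound exposure at 37C, fluorescence after 1 h FRET substrate loading at room temperature.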

[13] = qHTS assay to identify small molecule antagonists of the peroxisome proliferator-activated receptor gamma (PPARg) signaling pathway - cell viability counter screen (AID 743194); also: nearly all actives have a fitted effect of over 55% in size; also: potency is read from the fitted curve at half-maximal effect
How it was run: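 Viability was measured as CellTiter-Glo luminescence in GeneBLAzer PPARg UAS-bla HEK293H cells. These cells had been exposed 17 h at 37 C to compounds together with rosiglitazone at 50 nM final, with the beta-lactamase readout taken in the same wells.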

[14] = qHTS assay for small molecule agonists of the antioxidant response element (ARE) signaling pathway (AID 743202; active = well fitted activation curve with a large enough effect in the signal ratio in the repeat runs, not every such curve was filed as active; inconclusive = weak or mixed curves, or effect the other way; inactive = no such curve, though single readings can be large or run the other way; the % refers to the signal ratio; also: potency is read from the fitted curve at half-maximal effect)
How it was run: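 An ARE-responsive beta-lactamase gene stably integrated in HepG2 cells serves as reporter. After 5 h plating and 16 h compound incubation at 37 C, fluorescence of the B/G FRET substrate was measured.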

[15] = qHTS assay for small molecule activators of the heat shock response signaling pathway - cell viability counter screen (AID 743209); also: nearly all actives have a fitted effect of over 50% in size; also: potency is read from the fitted curve at half-maximal effect
How it was run: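 First, HSE-bla HeLa cells were seeded at 1500 cells/well and kept overnight at 37 C. Next, compounds were pinned in and incubated 5 h. After the FRET substrate step, CellTiter-Glo was added and luminescence read 30 min later.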

[16] = qHTS assay for small molecule activators of the heat shock response signaling pathway (AID 743210; active = well fitted activation curve with a large enough effect in the signal ratio in the repeat runs, with a control signal flat, not every such curve was filed as active; inconclusive = weak or mixed curves; the % refers to the signal ratio;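 also: HeLa cells with beta-lactamase reporter driven by heat shock elements; series mostly up to about 63 µM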)
How it was run: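 In HSE-bla HeLa cells, 5 h compound incubation (37 C) precedes addition of LiveBLAzer B/G substrate; after 2.5 h at room temperature, fluorescence intensity indicates reporter induction.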

[17] = biological target: Aryl hydrocarbon receptor (Homo sapiens) (UniProt P35869); test: qHTS assay to identify small molecule that activate the aryl hydrocarbon receptor (AhR) signaling pathway (AID 743085); also: nearly all actives have a fitted effect of over 15% in size; also: potency is read from the fitted curve at half-maximal effect;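 as to activation: HG2L7.5c1 human HepG2 liver cells with stably integrated DRE-driven firefly reporter; series mostly up to about 70 µM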
Chain of Aryl hydrocarbon receptor (Homo sapiens) (P35869 whole entry, looked up): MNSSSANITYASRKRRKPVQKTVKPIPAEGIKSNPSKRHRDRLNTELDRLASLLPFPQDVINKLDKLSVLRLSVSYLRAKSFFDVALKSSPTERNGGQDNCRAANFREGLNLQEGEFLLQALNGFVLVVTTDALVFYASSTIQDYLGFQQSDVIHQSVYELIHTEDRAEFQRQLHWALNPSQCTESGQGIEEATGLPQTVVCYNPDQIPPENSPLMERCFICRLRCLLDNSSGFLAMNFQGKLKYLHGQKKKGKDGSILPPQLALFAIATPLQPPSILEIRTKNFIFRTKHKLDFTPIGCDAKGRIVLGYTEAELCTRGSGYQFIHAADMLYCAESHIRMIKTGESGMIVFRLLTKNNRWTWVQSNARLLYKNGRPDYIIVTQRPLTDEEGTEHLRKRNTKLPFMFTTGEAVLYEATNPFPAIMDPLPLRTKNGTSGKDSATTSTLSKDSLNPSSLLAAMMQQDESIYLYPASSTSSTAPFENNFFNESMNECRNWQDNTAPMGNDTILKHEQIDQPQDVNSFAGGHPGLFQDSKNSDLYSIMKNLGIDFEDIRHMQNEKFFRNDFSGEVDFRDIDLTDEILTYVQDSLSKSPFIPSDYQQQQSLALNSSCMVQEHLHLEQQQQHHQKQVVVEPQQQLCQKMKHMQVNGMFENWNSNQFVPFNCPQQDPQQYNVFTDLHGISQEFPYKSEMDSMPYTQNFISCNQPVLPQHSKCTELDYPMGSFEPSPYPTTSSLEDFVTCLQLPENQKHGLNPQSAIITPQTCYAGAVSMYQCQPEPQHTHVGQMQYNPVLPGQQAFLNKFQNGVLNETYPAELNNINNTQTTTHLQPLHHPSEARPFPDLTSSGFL
How it was run: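 24 h compound exposure, 37C, HepG2-derived HG2L7.5c1 cells with DRE-responsive luciferase. Readouts: fluorescence viability, then luminescence at room temperature after 30 min.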

[18] = biological target: Peroxisome proliferator-activated receptor gamma (Homo sapiens) (UniProt P37231); test: qHTS assay to identify small molecule antagonists of the peroxisome proliferator-activated receptor gamma (PPARg) signaling pathway (AID 743191; calls by dose curve; also: series mostly up to about 63 µM; nearly all actives have a fitted effect of over 30% in size)
How it was run: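 Beta-lactamase reporter under UAS control in HEK293H PPARg-bla cells; compound treatment 17 h at 37C. Read-out: fluorescence intensity after 1 h room-temperature incubation with LiveBLAzer B/G FRET substrate.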

[19] = qHTS assay for small molecule agonists of the antioxidant response element (ARE) signaling pathway - cell viability counter screen (AID 743203; calls by dose curve; also: nearly all actives have a fitted effect of over 55% in size)
How it was run: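 Seeded at 2,000 cells/well, ARE-bla HepG2 cells were incubated 5 hrs before compound addition. After 16 hrs of treatment at 37C with 5% CO2, CellTiter-Glo reagent was added and luminescence read 30 min later.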

[20] = qHTS assay to identify small molecule antagonists of the estrogen receptor alpha (ER-alpha) signaling pathway using the BG1 cell line (AID 743080; calls by dose curve;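 also: BG1 cells stimulated with 17beta-estradiol alongside compound; series mostly up to about 70 µM; nearly all actives have a fitted effect of over 25% in size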)
How it was run: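 BG1-Luc-4E2 cells (endogenous full-length ER-alpha, 4xERE luciferase) hormone-starved 5 days in charcoal-stripped FBS, plated 4,000/well for 24 h, then compound plus 17beta-estradiol for 21.5 h at 37 C; ONE-Glo luminescence read.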

Measured: Potency

O=CCCCC=O
47.2 µM (active) and inactive: [15]
inactive and 53 µM (active): [12]
52.5 µM (active) and inactive: [14]
not listed: [17] | [18] | [19] | [20]
inactive: all other assays above

NNc1ccc(C(=O)O)cc1
not listed: [4] | [6] | [7] | [13] | [20]
inactive: all other assays above

CCC(C)OC(=O)c1ccc(O)cc1 (centres undefined)
active: [6] 24.7 µM [inconclusive] and 38.9 µM [inconclusive] | [7] 6.9 µM and 6.11 µM
not listed: [20]
inactive: all other assays above

CC(=O)Oc1ccccc1C(=O)Nc1ncc([N+](=O)[O-])s1
inactive and 19.7 µM (active): [9]
active: [1] 29.8 µM and 19.7 µM | [2] 11.9 µM and 7.85 µM | [5] 7.56 µM | [7] 668 nM | [10] 22.1 µM | [13] 1.58 µM and 5.31 µM | [15] 1.19 µM
10.6 µM (active) and inactive: [17]
inactive: [3] | [4] | [6] | [12] | [14] | [16]

Nc1ncn([C@@H]2O[C@H](CO)[C@@H](O)[C@H]2O)c(=O)n1
active: [1] 5.31 µM and 9.69 µM | [2] 7.5 µM and 9.69 µM | [9] 13.3 µM and 8.63 µM | [14] 1.54 µM and 2.66 µM
not listed: [4] | [10] | [11] | [12] | [18] | [19]
inactive: all other assays above

CCCCOCCOCCO
inactive and 61.1 µM (active): [9]
not listed: [2] | [11] | [18] | [19]
inactive: all other assays above

CC1=CC2C3CC(C=C3C)C2C1 (centres undefined)
inactive and 27.3 µM (active): [14]
not listed: [11]
inactive: all other assays above

CCCCOCCOCCOCCO
not listed: [11] | [19]
inactive: all other assays above

O=C1OC2(c3cc(Br)c(O)c(Br)c3Oc3c2cc(Br)c(O)c3Br)c2c(Cl)c(Cl)c(Cl)c(Cl)c21
active: [1] 24.4 µM and 41.6 µM | [2] 54.5 µM and 41.6 µM | [8] 8.64 µM and 18.6 µM | [10] 4.86 µM and 8.31 µM
inactive: [3] | [4] | [6] | [7] | [9] | [17] | [13] | [14] | [15]

O=C(/C=C/c1ccccc1)OCc1ccccc1
active: [7] 29800 nM
not listed: [11] | [13] | [14] | [18] | [19]
inactive: all other assays above

Nc1ccc(Nc2ccccc2)cc1
61.1 µM (active) and inactive: [10]
active: [1] 60.4 µM and 30.6 µM and 34.4 µM
not listed: [2] | [3] | [4] | [11] | [14] | [18] | [19]
inactive: all other assays above

CC1=CCC(C(C)(C)O)CC1 (centres undefined)
not listed: [1]
inactive: all other assays above

Oc1ccc(O)cc1
active: [1] 26.6 µM and 17.1 µM and 34.4 µM
inactive and 60.8 µM (active): [9]
inactive and 54.2 µM (active): [10]
not listed: [2] | [4] | [12] | [14] | [17] | [18] | [19]
inactive: all other assays above

C=CC(C)(CCC=C(C)C)OC(C)=O (centres undefined)
not listed: [1] | [18]
inactive: all other assays above

O=P(O)(O)O
inactive: [1] | [3] | [5] | [8] | [9] | [10] | [17] | [11] | [19] | [15] | [16]
